Reference: PubChem BioAssay (NCATS)
Results filed as inconclusive are left out. Calls of active or inactive are those of the source. Unless noted, calls come from the whole dose curve; as a rule, active = well fitted curve in either direction with a large enough effect (not every such curve was filed as active); inconclusive = small, poorly fitted or top-dose-only effect, or another doubt; inactive = flat fitted curve, though single readings scatter.

Tests used:
[1] = molecular target: Lysosomal acid glucosylceramidase (Homo sapiens) (UniProt P04062); test: Glucocerebrosidase-p2 (AID 348; in the data active = potency below about 10 µM; note: potency is the fitted concentration of half-maximal effect); settings: purified GBA, blue fluorogenic substrate, 40 min
Lysosomal acid glucosylceramidase (Homo sapiens), sequence (P04062 whole entry, looked up): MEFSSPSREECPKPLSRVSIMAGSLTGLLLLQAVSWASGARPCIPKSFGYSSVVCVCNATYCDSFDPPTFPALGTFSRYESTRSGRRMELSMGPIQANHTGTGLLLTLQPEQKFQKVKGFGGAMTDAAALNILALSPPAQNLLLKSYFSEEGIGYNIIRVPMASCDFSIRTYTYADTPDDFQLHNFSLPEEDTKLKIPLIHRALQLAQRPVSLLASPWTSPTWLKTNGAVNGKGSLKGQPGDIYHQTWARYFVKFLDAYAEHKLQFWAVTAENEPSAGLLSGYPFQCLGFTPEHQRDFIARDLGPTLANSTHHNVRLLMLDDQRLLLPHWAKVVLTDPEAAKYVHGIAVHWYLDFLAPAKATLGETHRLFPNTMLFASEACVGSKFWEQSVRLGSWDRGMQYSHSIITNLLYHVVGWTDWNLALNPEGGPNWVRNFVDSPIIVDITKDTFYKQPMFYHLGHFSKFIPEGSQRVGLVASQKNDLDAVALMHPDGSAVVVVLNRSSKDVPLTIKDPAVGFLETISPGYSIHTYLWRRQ
In short: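 Normal human glucocerebrosidase (0.2 nM) with blue fluorogenic substrate (80 uM final) in citrate/phosphate pH 5.9 with 10mM sodium taurocholate, 0.01% tween-20; 40 min RT, NaOH/glycine stop; fluorescence Ex 365/Em 440; AC50 from a titration from 0.6 nM upwards.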

[2] = AP1 Signaling Pathway (AID 357); settings: ME-180 AP-1-bla reporter, EGF-induced, beta-lactamase ratio, 5 h; at 7.69 µM (top of the series) unless noted;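 note: ME-180 reporter cells stimulated with EGF at its EC50 level; % is set by controls: 0 for no effect and ±100 for the full control effect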
In short: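 Titration-series screen for positive or negative modulators of EC50 EGF-induced signaling in ME-180 cells carrying an AP-1-driven beta-lactamase reporter. After 5 hours at 37 degrees Celsius, CCF4 460nm/530nm emission ratio gave %Activity; AC50 values derived.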

[3] = Stat Signaling Pathway (AID 446); settings: ME-180 (cervical carcinoma) SIE beta-lactamase reporter, IL-6 stimulated, 5 h; at 7.69 µM (top of the series) unless noted;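 note: ME-180 cervical cancer cells given 40 pM IL-6 alongside compound; SIE-controlled beta-lactamase reporter measured as 460/530 nm FRET emission ratio; % is set by controls: 0 for no effect and ±100 for the full control effect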
In short: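 Compound effects on IL-6-induced STAT reporter activity were measured in ME-180 cells. After overnight culture, cells were co-treated with 40 pM IL-6 for 5 hrs before beta-lactamase substrate loading at room temperature.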

[4] = molecular target: Glucocorticoid receptor (Homo sapiens) (UniProt P04150); test: GR-EFC Redistribution (AID 451; calls by dose curve; note: potency is the fitted concentration of half-maximal effect); settings: CHO-K1 GR-EFC translocation, beta-gal luminescence, 2 h
Glucocorticoid receptor (Homo sapiens), sequence (P04150 whole entry, looked up, the tested form may be a part): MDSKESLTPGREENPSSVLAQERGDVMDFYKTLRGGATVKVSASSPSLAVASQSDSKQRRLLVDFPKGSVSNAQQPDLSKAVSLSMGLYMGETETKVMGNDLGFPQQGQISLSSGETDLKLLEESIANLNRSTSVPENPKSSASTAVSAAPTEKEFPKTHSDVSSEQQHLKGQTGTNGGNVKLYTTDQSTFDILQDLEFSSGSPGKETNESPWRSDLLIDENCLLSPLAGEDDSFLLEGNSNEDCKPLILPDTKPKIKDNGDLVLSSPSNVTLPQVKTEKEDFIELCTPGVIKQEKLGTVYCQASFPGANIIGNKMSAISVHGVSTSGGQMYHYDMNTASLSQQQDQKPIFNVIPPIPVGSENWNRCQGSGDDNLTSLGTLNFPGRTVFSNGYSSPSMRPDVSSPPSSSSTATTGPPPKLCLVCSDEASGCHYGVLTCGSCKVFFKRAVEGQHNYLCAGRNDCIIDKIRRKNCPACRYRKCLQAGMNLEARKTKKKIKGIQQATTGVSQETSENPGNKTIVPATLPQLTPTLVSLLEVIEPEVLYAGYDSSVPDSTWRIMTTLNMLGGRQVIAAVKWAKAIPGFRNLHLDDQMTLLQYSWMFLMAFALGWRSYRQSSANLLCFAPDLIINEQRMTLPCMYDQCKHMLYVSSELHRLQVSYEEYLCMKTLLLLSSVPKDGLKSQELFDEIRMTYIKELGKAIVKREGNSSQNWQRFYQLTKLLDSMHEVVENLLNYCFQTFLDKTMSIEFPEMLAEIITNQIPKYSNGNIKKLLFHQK
In short: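 CHO-K1 cells stably expressing nuclear-localized β-gal enzyme acceptor and GR fused C-terminally to the enzyme donor fragment; ligand-driven nuclear translocation restores β-gal by complementation. Compounds titrated up to 46 uM final, 2 h at 37 °C; luminescence read.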

[5] = molecular target: Mitogen-activated protein kinase 10 (Mus musculus) (UniProt Q61831); test: JNK3 AlphaScreen Assay (AID 530); settings: JNK3 lysate, c-Jun phosphorylation; series mostly up to 57.1 µM;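 note: kinase came from lysate of stimulated human HepG2 cells; signal reports phosphorylation of biotinylated GST-cJun 1-79 at Ser73 with 10 µM ATP; % is set by controls: 0 for no effect and ±100 for the full control effect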
In short: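 Phosphorylation of biotinylated GST-cJun(1-79) at Ser73 is measured by AlphaScreen proximity luminescence. Enzyme is JNK3 in HepG2 lysates activated with interleukin-1beta and tumor necrosis factor alpha; ATP is 10 uM final.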

[6] = molecular target: 3',5'-cyclic-AMP phosphodiesterase 4B (Homo sapiens) (UniProt Q07343); test: qHTS Assay for Inhibitors of PDE-IV (AID 607; active = well fitted activation curve with a large enough effect in the main read-out, with a control signal flat, not every such curve was filed as active; note: % of control where 0% means no effect); settings: HEK293 ACTOne CNG channel cells, membrane potential fluorescence; series mostly up to 22.9 µM
3',5'-cyclic-AMP phosphodiesterase 4B (Homo sapiens), sequence (Q07343 whole entry, looked up): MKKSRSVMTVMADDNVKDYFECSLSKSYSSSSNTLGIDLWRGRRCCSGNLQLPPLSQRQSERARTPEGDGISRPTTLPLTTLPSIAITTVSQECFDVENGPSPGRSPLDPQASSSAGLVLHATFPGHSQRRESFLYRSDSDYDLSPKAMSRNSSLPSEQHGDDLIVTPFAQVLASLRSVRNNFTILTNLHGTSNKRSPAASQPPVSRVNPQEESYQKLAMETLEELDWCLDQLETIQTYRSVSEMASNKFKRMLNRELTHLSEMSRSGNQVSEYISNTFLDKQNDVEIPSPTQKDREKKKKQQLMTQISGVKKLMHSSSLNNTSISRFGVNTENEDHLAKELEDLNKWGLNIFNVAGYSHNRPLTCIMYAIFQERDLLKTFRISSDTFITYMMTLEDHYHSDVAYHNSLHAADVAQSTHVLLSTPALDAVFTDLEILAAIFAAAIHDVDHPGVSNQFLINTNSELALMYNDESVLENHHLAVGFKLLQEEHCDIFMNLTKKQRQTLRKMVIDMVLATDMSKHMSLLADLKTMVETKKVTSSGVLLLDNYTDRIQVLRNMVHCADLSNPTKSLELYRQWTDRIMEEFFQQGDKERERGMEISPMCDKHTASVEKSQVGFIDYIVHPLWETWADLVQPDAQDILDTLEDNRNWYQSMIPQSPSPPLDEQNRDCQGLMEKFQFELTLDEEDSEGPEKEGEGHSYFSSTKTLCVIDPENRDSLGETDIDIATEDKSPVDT
In short: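 ACTOne HEK293 cells carry a modified cAMP-gated CNG channel and express endogenous PDE4; plated 1000 cells/well, compounds up to 22.9 uM final. Membrane-potential dye fluorescence (ex 535/em 590) was read; parental cells received 10 uM forskolin + 100 uM RO 20-1724.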

[7] = molecular target: Cytochrome P450 3A4 (Homo sapiens) (UniProt P08684); test: qHTS Assay for Activators of Cytochrome P450 3A4 (AID 885; active = well fitted curve in the direction sought with a large enough effect; an effect the other way counts as inactive or inconclusive; note: nearly all actives have a fitted effect of over 65% in size; note: potency is the fitted concentration of half-maximal effect); settings: recombinant CYP3A4, Luciferin-PPXE luminescence, 60 min; series mostly up to 57.1 µM
Cytochrome P450 3A4 (Homo sapiens), sequence (P08684 whole entry, looked up): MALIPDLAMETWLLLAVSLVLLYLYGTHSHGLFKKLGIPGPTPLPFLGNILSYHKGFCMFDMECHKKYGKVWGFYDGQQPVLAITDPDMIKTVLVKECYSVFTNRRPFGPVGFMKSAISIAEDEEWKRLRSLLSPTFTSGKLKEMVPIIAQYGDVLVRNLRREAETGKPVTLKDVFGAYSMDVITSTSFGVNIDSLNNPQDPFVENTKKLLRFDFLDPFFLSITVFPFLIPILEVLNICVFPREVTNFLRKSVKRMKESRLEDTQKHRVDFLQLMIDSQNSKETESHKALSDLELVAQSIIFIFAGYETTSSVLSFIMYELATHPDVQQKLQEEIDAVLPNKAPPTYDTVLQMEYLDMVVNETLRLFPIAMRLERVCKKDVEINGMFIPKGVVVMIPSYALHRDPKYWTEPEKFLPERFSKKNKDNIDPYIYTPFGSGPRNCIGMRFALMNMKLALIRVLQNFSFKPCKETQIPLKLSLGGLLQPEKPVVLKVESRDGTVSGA
In short: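 CYP3A4 activity: Luciferin-PPXE O-dealkylation, 25uM substrate, 200mM KPO4, RT throughout. Read-out is luciferase luminescence; higher values reflect activation.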

[8] = qHTS Assay for Lipid Storage Modulators (AID 1519; calls by dose curve); settings: Drosophila S3 cells, BODIPY lipid droplet/cell ratio, laser cytometry, cells loaded with oleic acid; for activity change, negative = inhibition: at 57.5 µM (top of the series)
In short: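 Cells seeded at 5,000 per well were treated with compounds over a concentration series and loaded with oleic acid (400 uM, as added). Lipid droplet fluorescence (488 nm excitation, 500-530 nm channel) was read by laser-scanning cytometry and normalized to 20 uM Triacsin C.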

[9] = Primary qHTS for small molecule stabilizers of the endoplasmic reticulum resident proteome: Secreted ER Calcium Modulated Protein (SERCaMP) assay (AID 1508630; active = well fitted curve in the direction sought with a large enough effect; an effect the other way counts as inactive or inconclusive; note: % is set by controls: 0 for no effect and ±100 for the full control effect); settings: SH-SY5Y GLuc-SERCaMP (Gaussia luciferase released on ER calcium loss) secretion, thapsigargin, luminescence; series mostly up to 38.4 µM
In short: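 The SH-SY5Y reporter protocol was run at 3 concentrations up to 38.3 uM (primary) or 11 concentrations (follow-up): 16 h compound, 100 nM thapsigargin for 4 h, then extracellular luciferase luminescence.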

[10] = molecular target: Cytochrome P450 1A2 (Homo sapiens) (UniProt P05177); test: p450-cyp1a2 (AID 410; calls by dose curve; note: potency is the fitted concentration of half-maximal effect;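 for activity change, negative = inhibition: -100% = full effect of reference inhibitor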); settings: recombinant CYP1A2, luciferin-ME demethylation, luminescence; series mostly up to 57 µM
Cytochrome P450 1A2 (Homo sapiens), sequence (P05177 whole entry, looked up): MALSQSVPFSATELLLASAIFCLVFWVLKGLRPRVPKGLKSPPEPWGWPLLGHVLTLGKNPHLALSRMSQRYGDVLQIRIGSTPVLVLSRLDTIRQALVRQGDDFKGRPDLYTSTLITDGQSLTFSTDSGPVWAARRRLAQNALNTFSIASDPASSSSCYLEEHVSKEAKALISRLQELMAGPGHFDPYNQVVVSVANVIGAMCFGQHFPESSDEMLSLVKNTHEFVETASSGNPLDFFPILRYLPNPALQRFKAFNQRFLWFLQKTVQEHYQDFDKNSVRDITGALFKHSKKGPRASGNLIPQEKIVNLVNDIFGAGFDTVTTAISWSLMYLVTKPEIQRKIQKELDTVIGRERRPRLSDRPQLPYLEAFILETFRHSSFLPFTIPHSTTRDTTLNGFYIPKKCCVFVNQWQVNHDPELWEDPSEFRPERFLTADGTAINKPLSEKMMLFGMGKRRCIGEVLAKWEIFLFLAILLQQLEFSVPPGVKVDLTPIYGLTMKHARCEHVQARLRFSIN
In short: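 O-Demethylation of luciferin 6' methyl ether by human CYP1A2 is monitored as luciferase luminescence. Substrate sits at Km (100uM); enzyme is 20nM. Values are scaled to 57 uM furafylline as maximal inhibition.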

[11] = NFAT Signaling Pathway (AID 444); settings: Jurkat NFAT-bla M1, carbachol, beta-lactamase ratio, 5 h; at 7.69 µM (top of the series) unless noted
In short: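 Jurkat cells carrying an NFAT-driven β-lactamase reporter and co-transfected muscarinic M1 receptor were treated with compound plus carbachol (1 uM final, an EC50 level) for 5 h at 37 °C. CCF4 loading followed for 1 h at RT; 460/530 nm ratio gave %activity.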

[12] = molecular target: Cytochrome P450 3A4 (Homo sapiens) (UniProt P08684); test: qHTS Assay for Inhibitors and Substrates of Cytochrome P450 3A4 (AID 884; active = well fitted curve in the direction sought with a large enough effect; an effect the other way counts as inactive or inconclusive; note: % is set by controls: 0 for no effect and ±100 for the full control effect; nearly all actives have a fitted effect of over 50% in size); settings: recombinant CYP3A4, Luciferin-PPXE luminescence; series mostly up to 57.1 µM
In short: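 Luminescent readout of luciferin produced by CYP3A4 (20 nM) dealkylation of Luciferin-PPXE, 25 uM (its KM). NADPH-driven reaction ran 60 min at RT after 10 min compound preincubation; data scaled to 57 uM ketoconazole as 100% inhibition.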

[13] = molecular target: Cytochrome P450 2D6 (Homo sapiens) (UniProt P10635); test: qHTS Assay for Inhibitors and Substrates of Cytochrome P450 2D6 (AID 891; active = well fitted curve in the direction sought with a large enough effect; an effect the other way counts as inactive or inconclusive; note: potency is the fitted concentration of half-maximal effect; nearly all actives have a fitted effect of over 60% in size); settings: recombinant CYP2D6, luciferin-ME EGE luminescence; series mostly up to 57.1 µM
Cytochrome P450 2D6 (Homo sapiens), sequence (P10635 whole entry, looked up): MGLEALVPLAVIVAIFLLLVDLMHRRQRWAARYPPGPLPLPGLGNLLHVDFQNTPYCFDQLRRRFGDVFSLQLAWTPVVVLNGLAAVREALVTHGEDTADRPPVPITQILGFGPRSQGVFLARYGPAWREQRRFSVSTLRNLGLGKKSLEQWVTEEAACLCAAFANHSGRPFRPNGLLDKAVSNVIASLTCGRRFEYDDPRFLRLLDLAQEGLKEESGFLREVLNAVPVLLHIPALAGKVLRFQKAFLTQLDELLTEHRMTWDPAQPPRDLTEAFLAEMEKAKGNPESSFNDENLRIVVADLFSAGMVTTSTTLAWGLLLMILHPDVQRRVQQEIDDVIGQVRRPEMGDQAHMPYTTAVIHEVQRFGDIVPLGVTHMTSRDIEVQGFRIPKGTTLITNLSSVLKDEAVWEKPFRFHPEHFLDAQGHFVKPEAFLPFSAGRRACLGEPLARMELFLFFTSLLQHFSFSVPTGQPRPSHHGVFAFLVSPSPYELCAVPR
In short: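 Luminescent read-out of luciferin formed by 5 nM human CYP2D6 demethylating 30 uM Luciferin-ME EGE (Km level) over 60 min at room temperature after NADPH regeneration addition. Data normalized to full inhibition by 1.43 uM quinidine.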

[14] = molecular target: Glucocorticoid receptor (Homo sapiens) (UniProt P04150); test: GR-GFP Redistribution (AID 450;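 active = compounds whose dose series gives a full or clear partial fitted curve of increased nuclear translocation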; note: potency is the fitted concentration of half-maximal effect); settings: U2OS GR-GFP nuclear translocation, laser cytometry, 2 h
[15] = Confirmation and Secondary Assay for Modulators of Hemoglobin Beta Chain Splicing at IVS2 705 locus (AID 930; active = well fitted curve in the direction sought with a large enough effect; an effect the other way counts as inactive or inconclusive;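 note: HeLa cells stably expressing the EGFP-705 splicing reporter; GFP fluorescence per well restored by corrected splicing of the IVS2-705 intron in EGFP; % of control where 0% means no effect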); settings: HeLa EGFP-705 splicing reporter, GFP fluorescence, 48 h; series mostly up to 38.3 µM
In short: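 Secondary splice-site specificity test uses HeLa expressing CMV-driven EGFP interrupted by IVS2-705; cells were treated 2 days at 37C with 500 nM antisense PNA as positive control.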

[16] = molecular target: Ubiquitin carboxyl-terminal hydrolase 1 (Homo sapiens) (UniProt O94782); test: Inhibitors of USP1/UAF1: Pilot qHTS (AID 504865; active = well fitted curve in the direction sought with a large enough effect; an effect the other way counts as inactive or inconclusive;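 note: rhodamine fluorescence freed from ubiquitin-rhodamine substrate followed over time; top concentration of the series differs between compounds; % is set by controls: 0 for no effect and ±100 for the full control effect; nearly all actives have a fitted effect of over 35% in size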); settings: purified USP1/UAF1, Ub-rhodamine cleavage fluorescence; series mostly up to 54.9 µM
Ubiquitin carboxyl-terminal hydrolase 1 (Homo sapiens), sequence (O94782 whole entry, looked up): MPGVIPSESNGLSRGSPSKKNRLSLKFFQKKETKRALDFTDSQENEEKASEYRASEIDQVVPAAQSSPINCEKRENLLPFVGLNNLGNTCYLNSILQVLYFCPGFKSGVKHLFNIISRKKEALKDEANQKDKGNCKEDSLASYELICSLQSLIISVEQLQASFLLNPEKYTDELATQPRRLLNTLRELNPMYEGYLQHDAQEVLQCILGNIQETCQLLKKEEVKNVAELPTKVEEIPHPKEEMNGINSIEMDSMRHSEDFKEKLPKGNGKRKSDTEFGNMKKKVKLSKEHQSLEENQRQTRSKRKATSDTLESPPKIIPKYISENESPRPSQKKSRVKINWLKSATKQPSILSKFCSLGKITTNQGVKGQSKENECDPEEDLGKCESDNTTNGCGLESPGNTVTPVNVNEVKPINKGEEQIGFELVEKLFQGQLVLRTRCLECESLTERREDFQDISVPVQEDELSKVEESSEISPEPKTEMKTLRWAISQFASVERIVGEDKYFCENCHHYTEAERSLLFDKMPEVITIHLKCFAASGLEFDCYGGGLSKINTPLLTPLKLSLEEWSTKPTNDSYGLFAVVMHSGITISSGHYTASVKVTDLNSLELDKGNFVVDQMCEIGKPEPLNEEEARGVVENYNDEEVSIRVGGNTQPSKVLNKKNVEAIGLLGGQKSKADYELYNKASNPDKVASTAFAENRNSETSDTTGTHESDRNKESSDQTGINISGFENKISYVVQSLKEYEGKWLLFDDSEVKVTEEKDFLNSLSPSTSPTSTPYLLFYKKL
In short: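 Deubiquitinase activity followed as kinetic rhodamine fluorescence release from 150 nM Ub-Rho. 1 nM USP1/UAF1 with compound, after 15 min room-temperature preincubation, in HEPES pH 7.8 buffer containing TCEP, EDTA, BSA and Tween-20.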

[17] = measured here: cell count channel max response
[18] = measured here: lipid channel max response

SMILES: COc1ccc(C(=O)N2CCC3(CC2)CCN(c2ccncc2)CC3)cc1
- Potency [1]: > 11.4 µM (inactive)
- activity change, negative = inhibition [2]: 14.4% (inactive)
- activity, negative = inhibition [3]: 5.85% (inactive)
- Potency [4]: > 46 µM (inactive)
- Potency [5]: inactive
- Potency [6]: inactive
- Potency [7]: inactive
- activity change, negative = inhibition [8]: -1.55% (inactive)
- max response [8, 17]: 12.5%
- max response [8, 18]: 14%
- outcome [9]: inactive

SMILES: CN1CCC2(CC1)CCN(C(=O)c1cccc(F)c1)CC2
- Potency [1]: > 11.4 µM (inactive)
- activity change, negative = inhibition [2]: 2.25% (inactive)
- Potency [5]: inactive
- Potency [6]: inactive
- activity change, negative = inhibition [8]: -1.77% (inactive)
- max response [8, 17]: 3%
- max response [8, 18]: 2.59%
- outcome [9]: inactive

SMILES: COc1ccccc1CN1CCC2(CC1)CCN(C(=O)c1csnn1)CC2
- Potency [1]: > 11.4 µM (inactive)
- activity change, negative = inhibition [2]: 0.316% (inactive)
- activity, negative = inhibition [3]: -5.49% (inactive)
- Potency [4]: > 46 µM (inactive)
- Potency [5]: inactive
- Potency [6]: inactive
- Potency [7]: inactive
- activity change, negative = inhibition [8]: 5.71% (inactive)
- max response [8, 17]: 16.4%
- max response [8, 18]: 24.4%
- outcome [9]: inactive

SMILES: CS(=O)(=O)N1CCC2(CC1)CN(C(c1ccccc1)c1ccccc1)C2
- Potency [1]: > 11.4 µM (inactive)
- Potency [10]: inactive
- activity change, negative = inhibition [11]: -0.932% (inactive)
- activity, negative = inhibition [3]: -5.62% (inactive)
- Potency [4]: > 46 µM (inactive)
- Potency [5]: inactive
- Potency [6]: inactive
- Potency [12]: inactive
- Potency [7]: 15.8 µM (active)
- Potency [13]: 2.51 µM (active)
- activity change, negative = inhibition [8]: -2.92% (inactive)
- max response [8, 17]: -5.26%
- max response [8, 18]: -3.93%
- outcome [9]: inactive

SMILES: COC(=O)N1CCC2(CC1)CN(c1ccc(-c3ccccc3)cc1)C2
- Potency [1]: > 11.4 µM (inactive)
- Potency [10]: 1.26 µM (active)
- activity change, negative = inhibition [11]: 15.9% (inactive)
- activity, negative = inhibition [3]: -8.46% (inactive)
- Potency [4]: > 46 µM (inactive)
- Potency [5]: inactive
- Potency [6]: inactive
- Potency [12]: inactive
- Potency [7]: 3.16 µM (active)
- activity change, negative = inhibition [8]: 5.19% (inactive)
- max response [8, 17]: -7.69%
- max response [8, 18]: 0.422%
- outcome [9]: inactive

SMILES: CC(C)CN1CC2(CCN(C(=O)c3ccco3)CC2)C1
- Potency [1]: > 11.4 µM (inactive)
- activity change, negative = inhibition [2]: 6.73% (inactive)
- activity, negative = inhibition [3]: -3.41% (inactive)
- Potency [4]: > 46 µM (inactive)
- Potency [5]: inactive
- Potency [6]: inactive
- activity change, negative = inhibition [8]: -2.08% (inactive)
- max response [8, 17]: 8.53%
- max response [8, 18]: 7.7%
- outcome [9]: inactive

SMILES: CN(C)C(=O)c1ccc(-c2nc(NCc3ccccc3)c3ccccc3n2)cc1
- Potency [1]: > 11.4 µM (inactive)
- Potency [10]: 15.8 µM (active)
- activity change, negative = inhibition [11]: 16% (inactive)
- activity, negative = inhibition [3]: -21.7% (inactive)
- Potency [14]: > 46 µM (inactive)
- Potency [4]: > 46 µM (inactive)
- Potency [5]: inactive
- Potency [7]: inactive
- outcome [15]: inactive
- activity change, negative = inhibition [8]: 10.9% (inactive)
- max response [8, 17]: 6.91%
- max response [8, 18]: 16.5%
- Potency [16]: inactive
- outcome [9]: inactive
